# Reference: PubChem BioAssay (EPA / NIEHS)
# Inconclusive results are not listed. The source made the active and inactive calls. The calls were made as follows, unless noted: active = hit-call score of the fitted dose curve at least 0.9, where 1 is the maximum; inactive = score below 0.9.
# Columns and labels:
# [1] = ATG_NFI_CIS: Attagene CIS-FACTORIAL HepG2 Assay for human Nuclear Factor I (NFI) (AID 2282989); settings: HepG2 cis-regulatory reporter, NFI response element transcription; actives raise or lower the signal
# Method in brief: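 Multiplexed cis-reporter system in human HepG2 cells reports native TF activity as reporter mRNA induction 24 h post-dose. Fragments labelled with 6-FAM, HpaI-digested and resolved by capillary electrophoresis; activity fitted both directions versus DMSO.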
# [2] = target: Myc proto-oncogene protein (Homo sapiens) (UniProt P01106); assay: ATG_Myc_CIS: Attagene CIS-FACTORIAL HepG2 Assay for human Myelocytomatosis (Myc) Proto-Oncogene Transcription Factor (AID 2282990); settings: HepG2, Attagene cis-reporter transcription factor activity; actives raise or lower the signal
# Myc proto-oncogene protein (Homo sapiens), sequence (P01106 whole entry, looked up, the tested form may be a part): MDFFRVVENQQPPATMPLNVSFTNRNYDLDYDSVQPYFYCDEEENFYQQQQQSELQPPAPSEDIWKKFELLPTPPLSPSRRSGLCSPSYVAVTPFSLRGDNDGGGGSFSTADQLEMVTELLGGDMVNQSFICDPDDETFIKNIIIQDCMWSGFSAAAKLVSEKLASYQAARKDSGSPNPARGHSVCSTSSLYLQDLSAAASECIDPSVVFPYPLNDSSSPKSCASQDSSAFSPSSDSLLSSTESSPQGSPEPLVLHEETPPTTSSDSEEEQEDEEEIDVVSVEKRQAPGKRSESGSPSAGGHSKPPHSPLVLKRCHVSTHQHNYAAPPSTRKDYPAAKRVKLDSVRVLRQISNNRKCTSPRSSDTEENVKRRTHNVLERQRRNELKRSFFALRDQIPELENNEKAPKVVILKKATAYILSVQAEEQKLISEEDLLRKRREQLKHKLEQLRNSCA
# Method in brief: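 After 24 h chemical treatment of HepG2 cells carrying multiplexed cis-regulated reporter constructs, reporter transcripts quantified by RT-PCR and capillary electrophoresis of fluorescent fragments. Gain or loss fitted against DMSO baseline.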
# [3] = ATG_NF_kB_CIS: Attagene CIS-FACTORIAL HepG2 Assay for human Nuclear Factor Kappa B (NF-kB) (AID 2282991); settings: HepG2 Attagene cis-factorial NF-kB reporter mRNA; actives raise or lower the signal
# Method in brief: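 HepG2 cells transiently transfected with multiplexed cis-element reporter units measuring endogenous transcription factor activity; reporter mRNA read 24 h after dosing by RT-PCR, fluorescent labelling, HpaI digestion and capillary electrophoresis. Bidirectional fit against DMSO baseline.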
# [4] = ATG_NRF2_ARE_CIS: Attagene CIS-FACTORIAL HepG2 Assay for human Nuclear Factor Erythroid 2 Related Factor 2 (NFR2) response to Antioxidant Response Elements (ARE) (AID 2282992); settings: HepG2 Attagene ARE/NRF2 reporter, transcription factor activity; actives raise or lower the signal;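 as to AC50: reporter mRNA level measured by RT-PCR and capillary electrophoresis fluorescence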
# Method in brief: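 Multiplexed reporter mRNA profiling in HepG2 after a 24 h chemical exposure. Curves fitted in both directions relative to DMSO negative control.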
# [5] = ATG_Oct_MLP_CIS: Attagene CIS-FACTORIAL HepG2 Assay for human Octamer-Binding Transcription Factor (Oct) (AID 2282993); settings: HepG2 Attagene cis-factorial Oct reporter, mRNA; actives raise or lower the signal
# Method in brief: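 After 24 h compound exposure, transfected HepG2 cells were lysed for total RNA; reporter-specific cDNA was PCR-amplified, fluorescently labelled and sized by capillary electrophoresis. Bidirectional curve fitting used DMSO as baseline.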
# [6] = target: Cellular tumor antigen p53 (Homo sapiens) (UniProt P04637); assay: ATG_p53_CIS: Attagene CIS-FACTORIAL HepG2 Assay for human p53 Transcription Factor (AID 2282994); settings: HepG2 p53 cis-element reporter, Attagene mRNA; actives raise or lower the signal
# Cellular tumor antigen p53 (Homo sapiens), sequence (P04637 whole entry, looked up): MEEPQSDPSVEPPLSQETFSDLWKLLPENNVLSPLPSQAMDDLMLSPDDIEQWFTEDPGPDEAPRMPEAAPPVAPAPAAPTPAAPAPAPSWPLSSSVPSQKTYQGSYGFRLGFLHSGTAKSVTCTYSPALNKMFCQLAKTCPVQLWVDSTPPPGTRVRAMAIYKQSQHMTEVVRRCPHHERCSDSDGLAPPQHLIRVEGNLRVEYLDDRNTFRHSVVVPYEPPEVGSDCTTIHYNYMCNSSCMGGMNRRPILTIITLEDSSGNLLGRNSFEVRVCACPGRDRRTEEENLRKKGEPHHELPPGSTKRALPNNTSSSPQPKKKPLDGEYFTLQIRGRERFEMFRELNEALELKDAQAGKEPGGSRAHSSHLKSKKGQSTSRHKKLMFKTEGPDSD
# Method in brief: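 Multiplexed reporter mRNA assay in human HepG2 liver cells; cis-regulated units report endogenous factor activity. Values come from bidirectional curve fitting against DMSO negative control after 24 h treatment.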
# [7] = target: Retinoic acid receptor alpha (Homo sapiens) (UniProt P10276); assay: ATG_RARa_TRANS: Attagene TRANS-FACTORIAL HepG2 Assay for human Retinoic Acid Receptor alpha (RARa) (AID 2283005; active = hit-call score of the fitted dose curve at least 0.9, where 1 is the maximum)
# Retinoic acid receptor alpha (Homo sapiens), sequence (P10276 whole entry, looked up, the tested form may be a part): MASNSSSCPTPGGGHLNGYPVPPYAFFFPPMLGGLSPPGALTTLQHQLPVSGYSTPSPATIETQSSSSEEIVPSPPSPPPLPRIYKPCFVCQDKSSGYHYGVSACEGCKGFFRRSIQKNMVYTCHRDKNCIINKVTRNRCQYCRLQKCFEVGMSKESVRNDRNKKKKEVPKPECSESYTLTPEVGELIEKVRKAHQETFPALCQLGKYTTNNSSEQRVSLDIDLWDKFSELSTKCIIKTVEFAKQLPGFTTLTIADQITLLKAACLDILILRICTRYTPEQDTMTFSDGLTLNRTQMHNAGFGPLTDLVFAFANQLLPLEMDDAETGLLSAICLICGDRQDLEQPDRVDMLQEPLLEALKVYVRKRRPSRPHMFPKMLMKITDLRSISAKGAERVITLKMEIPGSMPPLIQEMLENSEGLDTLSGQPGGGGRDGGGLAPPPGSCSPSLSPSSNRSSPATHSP
# Method in brief: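 Reporter transcripts, measured by RT-PCR with fluorescent labeling and capillary electrophoresis after 24 h dosing, reflect activity of an exogenous human RARa–GAL4 fusion in transiently transfected HepG2. Fitted for increase relative to DMSO.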
# [8] = target: Nuclear receptor subfamily 1 group I member 2 (Homo sapiens) (UniProt O75469); assay: ATG_PXR_TRANS: Attagene TRANS-FACTORIAL HepG2 Assay for human Pregnane X Receptor (PXR) (AID 2283008; active = hit-call score of the fitted dose curve at least 0.9, where 1 is the maximum)
# Nuclear receptor subfamily 1 group I member 2 (Homo sapiens), sequence (O75469 whole entry, looked up, the tested form may be a part): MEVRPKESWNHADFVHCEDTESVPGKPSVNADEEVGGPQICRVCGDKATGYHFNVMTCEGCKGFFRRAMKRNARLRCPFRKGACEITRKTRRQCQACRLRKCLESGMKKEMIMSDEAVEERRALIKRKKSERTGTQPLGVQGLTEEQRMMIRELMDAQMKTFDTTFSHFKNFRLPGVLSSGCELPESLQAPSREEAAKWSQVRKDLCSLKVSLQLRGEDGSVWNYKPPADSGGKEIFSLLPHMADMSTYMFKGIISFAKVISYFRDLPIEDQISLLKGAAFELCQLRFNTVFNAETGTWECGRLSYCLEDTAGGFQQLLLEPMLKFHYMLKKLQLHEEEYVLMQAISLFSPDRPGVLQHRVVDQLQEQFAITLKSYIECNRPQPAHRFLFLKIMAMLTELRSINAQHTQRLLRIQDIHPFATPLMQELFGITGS
# Method in brief: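 Measures mRNA induction of a GAL4-UAS-driven reporter in human HepG2 cells transiently expressing PXR fused to Gal4, following 24 h treatment. DMSO served as negative control and baseline.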
# [9] = target: human Retinoic Acid Receptor beta (RARb), RARB (gene 5915) (UniProt P10826); assay: ATG_RARb_TRANS: Attagene TRANS-FACTORIAL HepG2 Assay for human Retinoic Acid Receptor beta (AID 2283004; active = hit-call score of the fitted dose curve at least 0.9, where 1 is the maximum)
# human Retinoic Acid Receptor beta (RARb), RARB (gene 5915), sequence (P10826 whole entry, looked up, the tested form may be a part): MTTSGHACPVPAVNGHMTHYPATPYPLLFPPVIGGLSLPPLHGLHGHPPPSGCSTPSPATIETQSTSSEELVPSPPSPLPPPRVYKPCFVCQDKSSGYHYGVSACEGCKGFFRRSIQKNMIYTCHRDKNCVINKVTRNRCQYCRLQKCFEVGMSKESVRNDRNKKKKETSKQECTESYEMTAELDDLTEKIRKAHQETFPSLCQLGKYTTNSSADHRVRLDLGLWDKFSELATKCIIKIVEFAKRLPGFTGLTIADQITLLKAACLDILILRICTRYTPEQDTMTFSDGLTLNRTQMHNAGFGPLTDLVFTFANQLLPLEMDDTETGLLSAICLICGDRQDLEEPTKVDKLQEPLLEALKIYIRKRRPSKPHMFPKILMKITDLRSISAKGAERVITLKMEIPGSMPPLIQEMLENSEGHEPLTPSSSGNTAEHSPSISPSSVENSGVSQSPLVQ
# Method in brief: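 HepG2, transient MRTU transfection, NR–Gal4 chimera, 24 h treatment; RT-PCR plus CE fluorescence detection of reporter mRNA; gain of signal vs DMSO.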
# [10] = target: human RAR-related Orphan Receptor beta (RORb), RORB (gene 6096) (UniProt Q92753); assay: ATG_RORb_TRANS: Attagene TRANS-FACTORIAL HepG2 Assay for human RAR-related Orphan Receptor beta (RORb) (AID 2283010; active = hit-call score of the fitted dose curve at least 0.9, where 1 is the maximum)
# human RAR-related Orphan Receptor beta (RORb), RORB (gene 6096), sequence (Q92753 whole entry, looked up, the tested form may be a part): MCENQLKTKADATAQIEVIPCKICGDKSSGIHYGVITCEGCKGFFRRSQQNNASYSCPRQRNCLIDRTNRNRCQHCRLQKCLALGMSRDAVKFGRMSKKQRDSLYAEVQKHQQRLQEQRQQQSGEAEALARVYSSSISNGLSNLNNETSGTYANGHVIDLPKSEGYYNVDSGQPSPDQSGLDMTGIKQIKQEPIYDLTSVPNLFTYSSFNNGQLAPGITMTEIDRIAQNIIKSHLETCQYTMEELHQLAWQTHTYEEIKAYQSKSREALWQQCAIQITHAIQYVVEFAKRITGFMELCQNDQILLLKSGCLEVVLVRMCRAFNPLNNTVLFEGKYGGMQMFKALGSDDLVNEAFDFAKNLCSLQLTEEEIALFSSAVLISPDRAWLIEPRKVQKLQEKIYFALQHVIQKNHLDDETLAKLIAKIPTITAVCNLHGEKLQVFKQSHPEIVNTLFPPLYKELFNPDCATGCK
# Method in brief: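 HepG2 cells were transiently transfected with multiplexed GAL4-UAS reporter units expressing chimeric nuclear receptor–GAL4 proteins, then dosed for 24 h. Reporter mRNA was quantified by RT-PCR with fluorescent labelling and capillary electrophoresis; gain of signal was fitted relative to DMSO.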
# [11] = target: human Peroxisome Proliferator-activated Receptor delta (PPARd), PPARD (gene 5467) (UniProt Q03181); assay: ATG_PPARd_TRANS: Attagene TRANS-FACTORIAL HepG2 Assay for human Peroxisome Proliferator-activated Receptor delta (PPARd) (AID 2283002; active = hit-call score of the fitted dose curve at least 0.9, where 1 is the maximum)
# human Peroxisome Proliferator-activated Receptor delta (PPARd), PPARD (gene 5467), sequence (Q03181 whole entry, looked up, the tested form may be a part): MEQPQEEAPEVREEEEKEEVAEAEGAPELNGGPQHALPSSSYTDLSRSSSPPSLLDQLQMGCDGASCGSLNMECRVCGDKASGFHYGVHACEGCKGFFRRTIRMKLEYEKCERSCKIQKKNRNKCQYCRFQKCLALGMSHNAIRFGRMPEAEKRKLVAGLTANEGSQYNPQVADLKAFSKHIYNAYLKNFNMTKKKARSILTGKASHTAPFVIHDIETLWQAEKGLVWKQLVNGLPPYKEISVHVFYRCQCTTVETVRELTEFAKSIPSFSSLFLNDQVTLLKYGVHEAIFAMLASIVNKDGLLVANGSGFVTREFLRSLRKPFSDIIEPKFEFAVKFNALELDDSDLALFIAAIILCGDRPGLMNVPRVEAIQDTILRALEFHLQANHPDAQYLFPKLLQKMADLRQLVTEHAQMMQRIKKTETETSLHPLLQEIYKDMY
# Method in brief: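 Read-out is induced reporter mRNA, quantified by RT-PCR with fluorescent labelling and capillary electrophoresis after 24 h dosing. Cells are HepG2 transiently carrying multiple GAL4-UAS reporter units driven by exogenous NR-GAL4 chimeras; DMSO serves as baseline.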
# [12] = target: Peroxisome proliferator-activated receptor gamma (Homo sapiens) (UniProt P37231); assay: ATG_PPARg_TRANS: Attagene TRANS-FACTORIAL HepG2 Assay for human Peroxisome Proliferator-activated Receptor-gamma (PPARg) (AID 2283007; active = hit-call score of the fitted dose curve at least 0.9, where 1 is the maximum)
# Peroxisome proliferator-activated receptor gamma (Homo sapiens), sequence (P37231 whole entry, looked up, the tested form may be a part): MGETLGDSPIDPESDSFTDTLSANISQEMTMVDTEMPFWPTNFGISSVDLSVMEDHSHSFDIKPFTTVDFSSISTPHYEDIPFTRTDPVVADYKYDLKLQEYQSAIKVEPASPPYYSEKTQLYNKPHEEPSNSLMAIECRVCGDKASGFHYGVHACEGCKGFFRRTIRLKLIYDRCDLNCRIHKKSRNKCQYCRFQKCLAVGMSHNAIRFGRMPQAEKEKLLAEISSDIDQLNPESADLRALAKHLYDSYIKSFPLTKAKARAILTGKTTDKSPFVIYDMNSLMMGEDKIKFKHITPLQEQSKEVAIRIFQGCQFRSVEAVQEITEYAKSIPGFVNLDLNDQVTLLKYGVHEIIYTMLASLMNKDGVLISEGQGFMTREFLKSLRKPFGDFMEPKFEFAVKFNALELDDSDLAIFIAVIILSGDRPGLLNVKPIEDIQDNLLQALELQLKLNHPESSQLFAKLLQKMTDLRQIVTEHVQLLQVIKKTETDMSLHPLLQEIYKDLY
# Method in brief: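 HepG2 cells transiently transfected with multiplexed GAL4-UAS reporter units and exogenous chimeric NR-Gal4 proteins; reporter mRNA quantified after 24 h compound exposure by RT-PCR, fluorescent labelling, HpaI digestion and capillary electrophoresis; gain-of-signal fitted versus DMSO baseline.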
# [13] = target: human Retinoic Acid Receptor gamma (RARg), RARG (gene 5916) (UniProt P13631); assay: ATG_RARg_TRANS: Attagene TRANS-FACTORIAL HepG2 Assay for human Retinoic Acid Receptor gamma (RARg) (AID 2283009; active = hit-call score of the fitted dose curve at least 0.9, where 1 is the maximum)
# human Retinoic Acid Receptor gamma (RARg), RARG (gene 5916), sequence (P13631 whole entry, looked up, the tested form may be a part): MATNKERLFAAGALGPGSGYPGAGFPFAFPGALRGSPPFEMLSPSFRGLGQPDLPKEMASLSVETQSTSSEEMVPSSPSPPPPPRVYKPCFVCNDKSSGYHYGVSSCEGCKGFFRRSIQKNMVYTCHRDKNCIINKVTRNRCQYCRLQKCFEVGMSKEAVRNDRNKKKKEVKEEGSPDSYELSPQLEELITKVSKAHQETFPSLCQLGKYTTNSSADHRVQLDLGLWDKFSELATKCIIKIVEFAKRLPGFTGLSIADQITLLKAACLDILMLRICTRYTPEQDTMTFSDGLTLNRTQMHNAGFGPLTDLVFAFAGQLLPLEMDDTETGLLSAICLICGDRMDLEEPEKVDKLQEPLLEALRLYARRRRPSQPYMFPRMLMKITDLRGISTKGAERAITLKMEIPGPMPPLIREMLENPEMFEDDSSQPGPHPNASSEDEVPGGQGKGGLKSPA
# Method in brief: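 HepG2 cells transiently transfected with multiplexed reporter units expressing chimeric RARg-GAL4 and GAL4-UAS-driven reporters; 24 h compound exposure. Reporter mRNA quantified by RT-PCR with fluorescent labelling and capillary electrophoresis; gain-of-signal fitted relative to DMSO baseline.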
SMILES,outcome [1],outcome [2],outcome [3],outcome [4],outcome [5],outcome [6],outcome [7],outcome [8],outcome [9],outcome [10],outcome [11],outcome [12],outcome [13],AC50 [1],AC50 [4],AC50 [12]
O=C(O)COCC(=O)O,inactive,inactive,inactive,inactive,inactive,inactive,inactive,inactive,,,,,,,,
OCCCCC(O)CO (stereo unspecified),inactive,inactive,inactive,inactive,inactive,inactive,inactive,inactive,inactive,inactive,,,,,,
C[N+](C)(C)CCCCCC[N+](C)(C)C,inactive,inactive,inactive,inactive,inactive,inactive,,inactive,inactive,,inactive,inactive,,,,
CCOc1ccc(NC(=O)CC(C)O)cc1 (stereo unspecified),inactive,inactive,inactive,inactive,inactive,inactive,inactive,inactive,inactive,,,inactive,,,,
C[C@H]1C[C@@H](O)CC(C)(C)C1,inactive,inactive,inactive,inactive,inactive,inactive,inactive,inactive,inactive,inactive,,inactive,inactive,,,
CCc1ccc(O)c(OC)c1,inactive,inactive,inactive,inactive,inactive,inactive,,inactive,,,inactive,inactive,,,,
CCOC(=O)CN,inactive,inactive,inactive,inactive,inactive,inactive,,,inactive,,inactive,inactive,inactive,,,
COCCc1ccc(OCC(O)CNC(C)C)cc1 (stereo unspecified),inactive,inactive,inactive,inactive,inactive,inactive,inactive,inactive,,,inactive,inactive,,,,
C1CCOC1,inactive,inactive,inactive,inactive,inactive,inactive,inactive,inactive,,inactive,inactive,inactive,inactive,,,
Brc1ccc(Br)c(Br)c1,inactive,inactive,inactive,inactive,inactive,inactive,inactive,,,,,inactive,inactive,,,
Cc1c(Cl)cccc1[N+](=O)[O-],inactive,inactive,inactive,inactive,inactive,inactive,,inactive,,,inactive,,,,,
CCOc1ccccc1O,inactive,inactive,inactive,inactive,inactive,inactive,inactive,inactive,,inactive,,inactive,,,,
CCCCOCC,inactive,inactive,inactive,inactive,inactive,inactive,inactive,,,,inactive,inactive,,,,
CCCCC(CC)C(=O)OC(C)C (stereo unspecified),inactive,inactive,inactive,inactive,inactive,inactive,,inactive,inactive,,,inactive,,,,
CC(C)C(OC(=O)c1ccccc1)C(C)(C)COC(=O)c1ccccc1 (stereo unspecified),inactive,inactive,inactive,inactive,inactive,inactive,,,,,inactive,inactive,inactive,,,
CC1CC(O)CC(C)(C)C1 (stereo unspecified),inactive,inactive,inactive,inactive,inactive,inactive,inactive,inactive,inactive,inactive,,,inactive,,,
CC(C)Nc1nc(N)nc(Cl)n1,inactive,inactive,inactive,inactive,inactive,inactive,,inactive,,,inactive,inactive,,,,
C=COCCOCCOC=C,inactive,inactive,inactive,inactive,inactive,inactive,,,,,inactive,inactive,,,,
COC(C)(C)CCCC(C)CC=O (stereo unspecified),inactive,inactive,inactive,inactive,inactive,inactive,inactive,inactive,,,inactive,inactive,,,,
Nc1ccccc1[N+](=O)[O-],inactive,inactive,inactive,inactive,inactive,inactive,,inactive,,,inactive,inactive,,,,
O=C(O)c1cccnc1C(=O)O,inactive,inactive,inactive,inactive,inactive,inactive,inactive,,inactive,,,,inactive,,,
COc1ccc(N=Nc2cc(C)c(N=Nc3ccc(S(=O)(=O)O)cc3)cc2OC)cc1,,inactive,inactive,,inactive,inactive,,inactive,,inactive,inactive,,,149 µM (active),25.7 µM (active),25.4 µM (active)
CCCCC1CCC(O)CC1 (stereo unspecified),inactive,inactive,inactive,inactive,inactive,inactive,inactive,,inactive,,inactive,inactive,inactive,,,
CCC1(C)NC(=O)NC1=O (stereo unspecified),inactive,inactive,inactive,inactive,inactive,inactive,,,inactive,inactive,,,inactive,,,
